Measurements taken from PubChem BioAssay (Tox21).
Several values for one entry are separate records, joined by “and”; a condition that tells them apart may be missing. Equal entries are not always repeated. Inconclusive results are not listed. Activity calls are given as the source filed them. Unless noted, the call rests on the fitted dose curve; in most records, active means well fitted curve in the direction sought with a large enough effect in the repeat runs; inconclusive means weak or mixed curves; inactive means no such curve, though single readings can be large; an effect the other way counts as inactive or inconclusive.

Assays:
[1] = qHTS assay to identify small molecule agonists of H2AX (AID 1224845; active means well fitted activation curve with a large enough effect in the signal ratio in the repeat runs, not every such curve was filed as active; the % refers to the signal ratio)
Method in brief: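 Wild-type CHO-K1 cells, plated overnight, exposed 3hr at 37C to 15 concentrations (0.76% DMSO final). Lysed, then HTRF anti-pH2AX (S139) cryptate and anti-H2AX-d2 antibodies, 24 hr room temperature; 665/620 nm emission read.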

[2] = qHTS assay to identify small molecule agonists of the hypoxia (HIF-1) signaling pathway (AID 1224846; active means well fitted activation curve with a large enough effect in the signal ratio in the repeat runs, not every such curve was filed as active; the % refers to the signal ratio)
Method in brief: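 Reporter induction in HRE-bla ME-180 cells is taken as agonism: cells sit 5 hrs after plating, receive compounds or DMSO only, incubate 17 hrs at 37C under 5% CO2, and are loaded with CCF4-AM for beta-lactamase FRET measurement.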

[3] = qHTS assay to identify small molecule agonists of H2AX - cell viability counter screen (AID 1224847; calls by dose curve; further: top concentration of the series differs between compounds; nearly all actives have a fitted effect of over 30% in size)
Method in brief: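 Compounds tested at 15 concentrations were incubated 3 hr at 37C with wild-type CHO-K1 cells; cellular ATP-based luminescence (CellTiter-Glo) indicated viability.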

[4] = qHTS assay to identify small molecule antagonists of the estrogen related receptor (ERR) signaling pathway from Tox21 library (AID 1224848); further: nearly all actives have a fitted effect of over 50% in size
Method in brief: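 Compounds dissolved in DMSO are pin-transferred onto ERR reporter cells (2,000 per well) that have settled for 6 h at 37 C. Plates then incubate 18 h at 37 C before ONE-Glo luciferase reagent and a luminescence read 30 min later.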

[5] = qHTS assay to identify small molecule agonists of the estrogen related receptor (ERR) signaling pathway from Tox21 library (AID 1224849; calls by dose curve; further: nearly all actives have a fitted effect of over 15% in size); conditions: ERR reporter cell line, ONE-Glo luciferase, 18 h
Method in brief: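 Tox21 compounds tested for ERR agonism in an NTP reporter cell line: 18 h treatment at 37 C, then ONE-Glo luminescence.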

[6] = qHTS RealTime-Glo MT Cell Viability Assay in HepG2 cells - 24 hour (AID 1224867); further: nearly all actives have a fitted effect of over 50% in size
Method in brief: (§1)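 Tox21 10K library screened in qHTS format on HepG2 cells carrying RealTime-Glo reagents. Compounds were added after a 5 h preincubation, and the luminescent signal from continuous culture was measured repeatedly during 40 h treatment.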

[7] = qHTS RealTime-Glo MT Cell Viability Assay in HEK293 cells - 32 hour (AID 1224868); further: top concentration of the series differs between compounds; nearly all actives have a fitted effect of over 50% in size
Method in brief: (§2)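 Luminescence generated by NanoLuc from substrate produced by living HEK293 cells served as the viability signal. Each value reflects the reading at its stated time point during continuous 40 h compound exposure at 37 C.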

[8] = A CellTox Green Cytotoxicity Assay to monitor cytotoxicity in HEK293 cells - 0 hour (AID 1224869); further: nearly all actives have a fitted effect of over 50% in size
Method in brief: (§3)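 Tox21 screen in HEK293: membrane-impermeant cyanine dye fluoresces on binding dead-cell DNA; compound pinned 5 h post-seeding, plates held at 37 C, signal read repeatedly through 40 h.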

[9] = qHTS RealTime-Glo MT Cell Viability Assay in HepG2 cells - 40 hour (AID 1224870); further: nearly all actives have a fitted effect of over 50% in size
Method in brief: (§4)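 HepG2 cells (600/well) mixed with RealTime-Glo MT reagent, settled 5 h at 37 C/5% CO2 before compound addition. Nonlytic NanoLuc luminescence from viable-cell prosubstrate reduction read repeatedly during 40 h treatment at 37 C.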

[10] = A CellTox Green Cytotoxicity Assay to monitor cytotoxicity in HEK293 cells - 40 hour (AID 1224871); further: nearly all actives have a fitted effect of over 45% in size
Method in brief: as §3

[11] = qHTS RealTime-Glo MT Cell Viability Assay in HepG2 cells - 8 hour (AID 1224873); further: nearly all actives have a fitted effect of over 55% in size
Method in brief: as §4

[12] = qHTS RealTime-Glo MT Cell Viability Assay in HEK293 cells - 40 hour (AID 1224874); conditions: RealTime-Glo luminescence; max response: stronger effect = lower value; further: nearly all actives have a fitted effect of over 50% in size
Method in brief: (§5)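 HEK293 + NanoLuc + prosubstrate, 600 cells/well; 5 h, 37 C/5% CO2; compound 23 nL in DMSO by pintool; 37 C; luminescence read at 0, 8, 16, 24, 32 and 40 h time points.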

[13] = A CellTox Green Cytotoxicity Assay to monitor cytotoxicity in HEK293 cells - 24 hour (AID 1224875); further: nearly all actives have a fitted effect of over 45% in size
Method in brief: as §3

[14] = A CellTox Green Cytotoxicity Assay to monitor cytotoxicity in HepG2 cells - 16 hour (AID 1224876); further: nearly all actives have a fitted effect of over 45% in size
Method in brief: (§6)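 Measurements at 0, 8, 16, 24, 32 and 40 h of treatment captured CellTox Green fluorescence in HepG2 cells that had been co-plated with reagent and preincubated 5 h at 37 C/5% CO2.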

[15] = qHTS RealTime-Glo MT Cell Viability Assay in HepG2 cells - 32 hour (AID 1224877); further: nearly all actives have a fitted effect of over 55% in size
Method in brief: as §1

[16] = A CellTox Green Cytotoxicity Assay to monitor cytotoxicity in HepG2 cells - 24 hour (AID 1224878); further: nearly all actives have a fitted effect of over 45% in size
Method in brief: as §6

[17] = A CellTox Green Cytotoxicity Assay to monitor cytotoxicity in HepG2 cells - 40 hour (AID 1224879); further: nearly all actives have a fitted effect of over 40% in size
Method in brief: as §6

[18] = qHTS RealTime-Glo MT Cell Viability Assay in HEK293 cells - 0 hour (AID 1224880)
Method in brief: as §5

[19] = A CellTox Green Cytotoxicity Assay to monitor cytotoxicity in HEK293 cells - 32 hour (AID 1224881); further: nearly all actives have a fitted effect of over 40% in size
Method in brief: as §3

[20] = qHTS RealTime-Glo MT Cell Viability Assay in HEK293 cells - 16 hour (AID 1224872)
Method in brief: as §2
On the % scale 0 is the no-effect control and ±100 the full control effect.

CCCCCCC(=O)O
inactive: Potency [1] | outcome [2] | Potency [3] | Potency [4] | activity change, positive = activation ([5]; at 92.4 µM (top of the series)) 5.44% and -1.64% | Potency [6] | Potency [7] | Potency [8] | Potency [9] | Potency [10] | Potency [11] | max response [12] 0.822% and 2.88% | Potency [13] | Potency [14] | Potency [15] | Potency [16] | Potency [17] | Potency [18] | Potency [19]

NCCNCCNCCN
inactive: Potency [1] | outcome [2] | Potency [3] | Potency [4] | activity change, positive = activation ([5]; at 42.5 µM (top of the series)) 0.597% | Potency [6] | Potency [7] | Potency [8] | Potency [9] | Potency [10] | Potency [20] | max response [12] 2.02% and 3.6% | Potency [13] | Potency [14] | Potency [15] | Potency [16] | Potency [17] | Potency [18] | Potency [19]

O=[N+]([O-])c1ccccc1C(F)(F)F
inactive: Potency [1] | outcome [2] | Potency [3] | Potency [4] | activity change, positive = activation ([5]; at 92.4 µM (top of the series)) -5.97% and 7.68% | Potency [6] | Potency [7] | Potency [8] | Potency [9] | Potency [10] | Potency [20] | Potency [11] | max response [12] 3.79% and 8.48% | Potency [14] | Potency [15] | Potency [16] | Potency [17] | Potency [18] | Potency [19]

CC(COCC(C)OC(=O)c1ccccc1)OC(=O)c1ccccc1 (stereo not drawn)
inactive: Potency [1] | outcome [2] | Potency [3] | Potency [4] | activity change, positive = activation ([5]; at 92.4 µM (top of the series)) -2.03% and -5.66% | Potency [6] | Potency [8] | Potency [9] | Potency [10] | Potency [13] | Potency [14] | Potency [15] | Potency [16] | Potency [17] | Potency [18] | Potency [19]

CCCOCC(C)O (stereo not drawn)
inactive: Potency [1] | outcome [2] | Potency [3] | Potency [4] | activity change, positive = activation ([5]; at 92.4 µM (top of the series)) 5.9% and 6.38% | Potency [6] | Potency [7] | Potency [8] | Potency [9] | Potency [10] | max response [12] 6.7% and -0.928% | Potency [14] | Potency [15] | Potency [16] | Potency [17] | Potency [18] | Potency [19]

CC/C(C)=N/O
inactive: Potency [1] | outcome [2] | Potency [3] | Potency [6] | Potency [7] | Potency [8] | Potency [9] | Potency [10] | Potency [20] | Potency [11] | max response [12] 0.953% and 3.11% | Potency [13] | Potency [14] | Potency [15] | Potency [16] | Potency [17] | Potency [18] | Potency [19]

CCc1cccc(O)c1
inactive: Potency [1] | outcome [2] | Potency [3] | Potency [6] | Potency [7] | Potency [8] | Potency [9] | Potency [10] | Potency [20] | Potency [11] | max response [12] -1.01% and 0% | Potency [13] | Potency [14] | Potency [15] | Potency [16] | Potency [17] | Potency [18] | Potency [19]

OCc1ccc(Cl)cc1Cl
inactive: Potency [1] | outcome [2] | Potency [3] | Potency [6] | Potency [7] | Potency [8] | Potency [9] | Potency [10] | Potency [20] | Potency [11] | max response [12] 3.27% and 4.82% | Potency [14] | Potency [15] | Potency [16] | Potency [17] | Potency [18] | Potency [19]

CCCOC(=O)NCCCN(C)C
inactive: Potency [1] | outcome [2] | Potency [3] | Potency [6] | Potency [7] | Potency [8] | Potency [9] | Potency [10] | Potency [20] | max response [12] 3.11% and 1.66% | Potency [13] | Potency [14] | Potency [15] | Potency [16] | Potency [17] | Potency [18] | Potency [19]

CCCCCCCCCCCC(=O)N(C)CC(=O)O
inactive: Potency [1] | outcome [2] | Potency [3] | Potency [6] | Potency [7] | Potency [8] | Potency [9] | cytotoxicity increase [10] 3.46% [at 6.97 µM] | Potency [20] | Potency [11] | max response [12] 1.1% and -15.4% | Potency [14] | Potency [15] | Potency [16] | cytotoxicity increase [17] 1.38% [at 6.97 µM] | Potency [18] | cytotoxicity increase [19] 0.815% [at 6.97 µM]

COC(=O)CCCCC(=O)OC
inactive: Potency [1] | outcome [2] | Potency [3] | Potency [6] | Potency [7] | Potency [8] | Potency [9] | Potency [10] | Potency [20] | max response [12] 6.2% and 1.04% | Potency [13] | Potency [14] | Potency [15] | Potency [16] | Potency [17] | Potency [18] | Potency [19]

C=C(C)CC(C)(C)C
inactive: Potency [1] | outcome [2] | Potency [3] | Potency [6] | Potency [7] | Potency [8] | Potency [9] | Potency [10] | Potency [20] | max response [12] 7.8% and -7.58% | Potency [13] | Potency [14] | Potency [15] | Potency [16] | Potency [17] | Potency [18] | Potency [19]

O=C(Cl)c1ccc(C(=O)Cl)cc1
inactive: Potency [1] | outcome [2] | Potency [3] | Potency [6] | Potency [7] | Potency [8] | Potency [9] | Potency [10] | Potency [20] | Potency [11] | max response [12] -18.9% and 3.42% | Potency [14] | Potency [15] | Potency [16] | Potency [17] | Potency [18] | Potency [19]
